tim10-1 inh = growth inhibitors of tim10-1 mutant yeast, primary screen, luminescence, uHTS | inhibition, % at 20 µM | S. cerevisiae tim10-1 ts strain growth, BacTiter-Glo, 24 h | AID 463190, 2010 | hit rate 2.2% among 330,000;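 active = inhibition of at least 40%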;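 note: mutant grown at 25 °C; 0% = DMSO wells with yeast and 100% = wells holding no yeast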
B2AR ag = beta2AR agonists driving receptor internalization, primary screen, cell-based, FAP fluorogen, flow cytometry. response, % (no concentration beside the values). Beta-2 adrenergic receptor (Homo sapiens), P07550. hit rate 0.43% among 340,000. Am2.2-beta2AR cells. AID 504454, 2011;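 active = response above a set limit, near 3 SD of response in nonfluorescent compounds, cut at about 42% in these data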
Target sequence (P07550 whole entry, looked up): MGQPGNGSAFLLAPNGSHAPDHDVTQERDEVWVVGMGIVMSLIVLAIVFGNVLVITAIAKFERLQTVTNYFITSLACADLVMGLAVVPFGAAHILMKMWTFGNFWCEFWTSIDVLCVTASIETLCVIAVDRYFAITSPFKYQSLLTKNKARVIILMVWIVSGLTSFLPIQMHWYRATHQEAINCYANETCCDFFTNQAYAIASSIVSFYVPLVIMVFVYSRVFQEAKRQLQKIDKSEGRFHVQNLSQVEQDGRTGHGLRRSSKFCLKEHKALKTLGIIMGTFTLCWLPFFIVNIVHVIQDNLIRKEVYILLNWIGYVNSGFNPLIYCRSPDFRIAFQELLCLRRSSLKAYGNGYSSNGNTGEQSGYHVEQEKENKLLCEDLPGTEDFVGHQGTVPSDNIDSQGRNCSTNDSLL
TIM10 inh = growth inhibitors of isogenic TIM10 control yeast, primary screen, counter-screen for tim10-1 yeast inhibitor project, luminescence, uHTS. S. cerevisiae TIM10 strain growth, BacTiter-Glo luminescence, 24 h. inhibition, % at 10 µM. hit rate 1.4% among 330,000. AID 463195, 2010;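 active = inhibition of 40% or more at the single tested concentration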;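 note: wild-type TIM10 isogenic control strain grown at permissive 25 °C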
tim23-1 inh = growth inhibitors of tim23-1 mutant yeast, primary screen, luminescence, uHTS; S. cerevisiae tim23-1 growth, BacTiter-Glo luminescence, 24 h; inhibition, % at 20 µM; hit rate 1.3% among 330,000; AID 463212, 2010;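 active = growth inhibition of the mutant yeast at or above 50%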;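 note: temperature-sensitive mutant grown at 25 °C; plate controls were DMSO-treated mutant yeast for no effect and medium wells lacking yeast for full effect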
PfHsp90 set2 = growth inhibition of PfHsp90-expressing yeast, primary screen, antimalarial PfHsp90 inhibitor project, S. cerevisiae, BacTiter-Glo luminescence, single point, set 2; BacTiter-Glo ATP, 48 h; yeast lacking PDR1 and PDR3 efflux regulators; inhibition, % at 9.4 µM; hit rate 0.32% among 310,000; AID 504621, 2011;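 active = every replicate shows inhibition above about 80%, whatever the replicate mean, limit read from the data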;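 note: 0% = DMSO neutral controls and 100% = 20 µM radicicol positive controls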
tim23-1 conf = tim23-1 mutant yeast growth inhibitors, confirmation, luminescence, single concentration. shares compounds with tim23-1 inh. S. cerevisiae tim23-1 growth, BacTiter-Glo luminescence, 24 h. inhibition, % at 20 µM. hit rate 83% among 4,400. AID 463218, 2010;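 active = inhibition above about 39% in either of two replicate wells at 20 µM, limit read from the data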;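 note: temperature-sensitive tim23-1 mutant grown at 25 °C; 0% = DMSO wells with yeast and 100% = medium wells without yeast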
Numbers without * were called inactive; x = no result shown. In the library only some 3.8% were active in any assay of this set; here they are far more common.

SMILES	tim10-1 inh	B2AR ag	TIM10 inh	tim23-1 inh	PfHsp90 set2	tim23-1 conf
O=C(NCc1cccnc1)Nc1ccc(Cl)cc1	34.5	-6.4	-2.8	-3.8	14.4	x
O=C(Nc1ccc(NC(=O)c2cccs2)c(Cl)c1)c1cccs1	8.4	-22.9	28.1	50.5*	9.5	64.7*
C[n+]1c2n(c3ccccc31)N=C(c1ccc(-c3ccccc3)cc1)CS2	-2.7	-11.1	7.6	60.0*	-53.8	47.0*
Cc1ccc(S(=O)(=O)N2[C@@H](c3ccc(Br)cc3)C(C(=O)O)=CC[C@H]2c2ccc3c(c2)OCO3)cc1	8.9	4.8	17.6	28.8	-22.9	x
Cc1nc(NCCc2ccccc2)c2oc3ccccc3c2n1	29.9	-3.9	23.9	60.7*	48.9	41.1*
CC[C@]1(C(=O)OC)[C@H]2C(=O)N(Cc3ccccc3)C(=O)[C@H]2[C@H]2CN(C)C(=NCc3ccccc3)N21	10.4	-8.6	4.5	27.2	-14.5	x
O=C(NN=C1c2ccccc2-c2ccccc21)c1ccccc1	18.6	-9.0	34.1	50.4*	-30.5	65.8*
O=C(Oc1ccc2c(=O)c(Oc3ccc4ccccc4c3)coc2c1)c1cccnc1	11.3	-1.3	20.2	16.9	-8.3	x
O=C(Nc1ccc(F)c(Cl)c1)c1ccccc1	14.4	3.9	34.1	64.3*	6.4	66.9*
O=C(O)c1cc([N+](=O)[O-])ccc1N1CCC(Cc2ccccc2)CC1	14.7	3.4	4.2	5.1	-34.8	x
Nc1nc(-c2ccc(NC(=O)c3ccco3)cc2)cs1	35.3	-1.2	39.4	55.6*	32.7	69.8*
Cc1ccc(S(=O)(=O)NC(Cc2ccccc2)C(=O)NN)cc1 (centres undefined)	12.0	0.8	4.4	1.9	5.0	x
Cc1cc(Nc2ccccc2)nn1C(=O)c1ccccc1	0.2	0.2	30.4	51.0*	-17.3	52.0*
COc1ccc(-c2csc(NC(=O)c3ccccc3Br)c2C(=O)O)cc1	15.8	-2.2	17.8	64.5*	33.5	72.7*
C=CCn1c(SCc2cc(=O)n3ccsc3n2)nc2scc(C3CC3)c2c1=O	39.0	0.1	13.3	31.1	44.0	x
COc1ccc(C(=O)CC(=O)c2ccccc2O)cc1	3.6	9.4	6.6	50.3*	-31.1	52.5*
Cc1c(Cl)cccc1NC(=O)CCN1C(=O)C2CC=CCC2C1=O (centres undefined)	-17.2	0.2	-5.1	-14.5	-19.4	x
CCC(CO)Oc1cc(NC(=O)c2ccccc2Cl)c2ncn(C(C)C)c2c1 (centres undefined)	6.2	-12.8	3.3	-2.5	-35.3	x
O=C(O)c1cn(-c2ccc(N3CCCC3)c(F)c2)c2c(F)c(F)c(F)cc2c1=O	4.6	1.0	-0.3	53.1*	105.8*	15.8
CCN1C(N(C)C)=NC[C@@H]1Cc1ccccc1	5.7	0.9	5.3	7.8	-3.1	x
Cc1sc2ncnc(SCC(=O)N3c4ccccc4Sc4ccc(Cl)cc43)c2c1C	22.2	0.5	6.3	18.8	-7.5	x
N#C/C(=C\c1ccc(O)cc1)c1nc2ccccc2o1	33.1	-15.2	36.2	54.4*	9.5	61.3*
Cc1cc(=O)[nH]c2c1c(C)nn2-c1ccccc1	-9.1	-0.8	3.9	-7.9	x	x
COc1ccc(C(=O)c2sc(Nc3ccccc3F)nc2N)cc1	22.6	6.2	6.1	50.2*	-23.6	54.1*
O=C(O)/C=C/c1cn(-c2ccccc2)nc1-c1ccccc1	14.7	7.9	1.1	16.2	-7.2	x
SMILES	tim10-1 inh	B2AR ag	TIM10 inh	tim23-1 inh	PfHsp90 set2	tim23-1 conf
Cc1cc(C)c2c(-n3cccc3)c(C(=O)NNS(=O)(=O)c3ccccc3)sc2n1	34.5	-6.8	28.9	34.2	x	x
O=C(/C=C/c1ccccc1[N+](=O)[O-])Nc1cc(S(=O)(=O)N2CCOCC2)ccc1N1CCOCC1	x	8.7	x	x	1.9	x
CN(CC(=O)Nc1ccccc1Br)C(=O)c1cc2c(s1)CCCCC2	19.6	6.8	1.5	20.9	-1.6	x
CC(/C=N/NC(=O)c1cccs1)=C\c1ccco1	6.0	-2.9	23.1	63.7*	3.1	71.0*
Cc1ccc(N2C(=O)N(CC(=O)Nc3ccc(C)c(C)c3)C(=O)C2C)cc1 (centres undefined)	-16.3	9.3	-9.8	11.2	x	x
Cc1ccc(NC2=C(Cl)C(=O)OC2OC(=O)c2ccc(C)cc2)cc1 (centres undefined)	29.2	-0.8	36.3	42.7	16.8	x
CCOc1ccccc1C(=O)Oc1ccc2ccc(=O)oc2c1	5.1	-7.6	32.1	68.3*	9.5	47.1*
